Bioassay records from PubChem.
Luc counter: counter-screen: inhibitors of Kinase-Glo firefly luciferase; Kinase-Glo luciferase, ATP luminescence, 8 min; Potency, µM (highest dose often 38.3 µM), for the others: at the highest dose activity change, negative = inhibition, actives largely listed as inhibitors; 0.28% of 200,000 active; AID 1379; further: on the % scale 0 is the no-effect control and ±100 the full control effect; nearly all actives have a fitted effect of over 60% in size
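Light output from Kinase-Glo luciferase with luciferin and 10 uM ATP in 50 mM imidazole pH 7.2, KCl, MgCl2, Tween 20, BSA; compound pin-delivered, 8-min ambient incubation, then luminescence read.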
Rab9 promoter act: Rab9 promoter activation | Huh7 Rab9 promoter-luciferase reporter, luminescence, 24 h | Potency, µM (doses to about 9.22 µM), for the others: at the top dose activation, negative = inhibition, actives largely listed as activators | 2.8% of 320,000 active | AID 485297; further: % of control where 0% means no effect; nearly all actives have a fitted effect of over 60% in size
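Luminescence from Amplite-detected luciferase (10 minutes, ambient) reports Rab9 promoter activation. Before that, stable Rab9-luciferase Huh7 cells (1500/well, reduced-serum OP-MEM I plus 10% FBS) were exposed to compound for 24 hours at 37C.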
SMN2 splice enh: increases expression of the SMN2 splice variant; HEK293 SMN2-luciferase splicing reporter, luminescence, 30-36 h; Potency, µM (series often up to 46.1 µM), for the others: top-dose activity change, positive = activation, usual class: activators; 2.8% of 210,000 active; AID 1458; further: % of control where 0% means no effect; nearly all actives have a fitted effect of over 55% in size
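HEK293 cells carry an SMN2 […]–luciferase reporter in which exon 7 inclusion puts luciferase in frame. Cells were plated 10-12 h before compound addition, then incubated 30-36 h at 37C. ONE-Glo luminescence was read; sodium butyrate at 4.5 mM final served as control.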
NPC1 prom act: activates the NPC1 promoter; Huh7 NPC1 promoter luciferase reporter, 24 h; Potency, µM (top dose mostly 9.22 µM), for the others: at the top dose activation, actives largely listed as activators; 2.4% of 320,000 active; AID 485313; further: % of control where 0% means no effect; nearly all actives have a fitted effect of over 60% in size
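Luminescence from an NPC1 promoter-driven luciferase reporter in stably transfected Huh7 cells was measured after 24 h compound treatment at 37 °C, followed by 10 min ambient incubation with luciferase detection reagent.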
FLuc modulator: firefly luciferase modulation, counter-screen for miR-21 project; P08659; purified FLuc, Km substrates, luminescence inhibition; Potency, µM (doses to about 57.5 µM), for inactives: top-dose activity change, negative = inhibition, actives largely listed as inhibitors; 6.9% of 360,000 active;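 further: plate controls were vehicle for no effect and reference inhibitor for full effect; nearly all actives have a fitted effect of over 55% in size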
Target sequence (P08659 whole entry, looked up): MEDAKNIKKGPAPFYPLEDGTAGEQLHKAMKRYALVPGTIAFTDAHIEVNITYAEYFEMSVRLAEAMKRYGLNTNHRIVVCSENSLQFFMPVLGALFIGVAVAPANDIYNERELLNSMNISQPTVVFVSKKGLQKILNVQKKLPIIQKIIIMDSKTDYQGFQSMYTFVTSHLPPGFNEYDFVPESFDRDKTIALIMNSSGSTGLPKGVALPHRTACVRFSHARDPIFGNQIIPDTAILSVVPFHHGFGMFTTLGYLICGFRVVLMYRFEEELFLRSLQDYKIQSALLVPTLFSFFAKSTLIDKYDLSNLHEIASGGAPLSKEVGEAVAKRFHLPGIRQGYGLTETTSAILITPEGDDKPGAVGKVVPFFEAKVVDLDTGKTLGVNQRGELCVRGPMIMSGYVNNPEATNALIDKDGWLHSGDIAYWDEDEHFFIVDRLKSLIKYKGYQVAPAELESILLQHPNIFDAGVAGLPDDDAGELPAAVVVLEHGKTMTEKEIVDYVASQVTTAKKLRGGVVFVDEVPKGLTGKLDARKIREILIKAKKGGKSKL
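Biochemical qHTS of compounds, final roughly 60 µM downward over six points, against 10 nM purified firefly luciferase using Km concentrations of substrates (10 uM D-luciferin, 10 uM ATP) in Tris acetate pH 7.5 buffer; luminescence output.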
ELG1 genotox: inducers of genotoxicity in HEK293T ELG1-luciferase cells | Potency, µM (series often up to 46 µM), without a hit: top-dose activity change, positive = activation, most hits filed as activators | HEK293T ELG1-luciferase reporter, luminescence, 16 h | 1.3% of 330,000 active | AID 504466; further: % of control where 0% means no effect; nearly all actives have a fitted effect of over 60% in size
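Reporter readout depends on ELG1 protein level, which increases with genetic stress. After 16 hr compound exposure at 37 °C, luciferase activity was quantified using ONE-Glo.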
Active calls of the source: *; ? = inconclusive; . = no result given; [ ] = remark or other dose. In the library only some 7.5% were active in any assay of this set; here they are far more common. The call rests on the fitted dose curve; in most records, active means well fitted curve in the direction sought with a large enough effect; inconclusive means small, poorly fitted or top-dose-only effect, or another doubt; inactive means no such curve, though single readings can be large; an effect the other way counts as inactive or inconclusive. Potency means the concentration at half of the fitted maximal effect.

SMILES	Luc counter	Rab9 promoter act	SMN2 splice enh	NPC1 prom act	FLuc modulator	ELG1 genotox
N#Cc1ccc(CSc2nc3c(c(=O)[nH]2)CCCC3)cc1	.	.	.	.	1%	.
COc1ccc2oc(C(=O)OCC(=O)NC3CC3)c(C)c2c1	.	13%	.	18%	?	19%
COc1cccc(Nc2nnc(SCC(=O)Nc3sccc3C(N)=O)s2)c1	-1%	-2%	-18%	1%	11µM*	-22%
COc1ccc(C(=O)COc2ccccc2C#N)cc1	.	3.2µM*	.	2.8µM*	?	?
CC(C)C(NC(=O)c1ccc(C(C)(C)C)cc1)C(=O)OCC(=O)NC(=O)Cc1ccccc1 (stereo unspecified)	0%	-4%	17%	1%	21µM*	0%
CCC(C)Sc1ccc([C@H]2N[C@@](Cc3ccccc3)(C(=O)OC)[C@H]3C(=O)N(C)C(=O)[C@@H]23)cc1 (stereo partly specified)	.	3%	.	2%	-17%	-8%
N#CCSc1nnc(-c2sc3ccccc3c2Cl)o1	-1%	12%	-23%	1%	17µM*	2%
COc1cc(Cl)ccc1OCc1cc(C(=O)N2C[C@@H]3CCC[C@H]2C3)no1	.	4µM*	.	3.2µM*	9.5µM*	2.9µM*
Fc1ccc(N2CCN(c3nc4ccccc4c4nc(-c5cccnc5)nn34)CC2)cc1	.	.	12%	.	-2%	.
Cc1cccc(NC(=O)c2cnc3sccn3c2=O)c1C	-2%	1.1µM*	5.6µM*	?	2.7µM*	4.1µM*
CC1(C)CC(=O)C2=C(C1)O[C@@]1(CCCCN3C(=O)c4ccccc4C3=O)Cc3ccccc3C2O1	.	-12%[1.84 µM]	.	-4%[1.84 µM]	2%[11.5 µM]	.
O=C(Nc1ccccc1F)c1ccc(CSc2ncccn2)cc1	?	3.5µM*	?	3.5µM*	?	?
CC1(C)NC(=O)N(CC(=O)OCC(=O)Nc2cc(S(=O)(=O)N3CCCCCC3)ccc2Cl)C1=O	2%	-5%	3%	1%	-6%	1%
c1ccc(-c2nc(-c3cccs3)c(NC3CCCCC3)o2)cc1	-2%	.	-1%	.	.	.
CC(=O)NC(CSC(CC(=O)c1ccco1)c1ccc(C)cc1)C(=O)O (stereo unspecified)	-9%	?	-9%	12%	4.3µM*	?
Cc1cccc(C)c1NC(=O)CN1C(=O)C2CC=CCC2C1=O (stereo unspecified)	.	-3%	.	-2%	5%	3%
CCCCS/C(N)=N/N=C/c1cc(C)ccc1O	-4%	5%	15%	18%	17µM*	?
O=C(Nc1ccc(N2CCOCC2)c(Cl)c1)c1ccc(Br)o1	-23%	3.2µM*	4.5µM*	1.4µM*	8.5µM*	?
Cc1ccc(S(=O)(=O)NC(CC(=O)O)c2cccs2)cc1 (stereo unspecified)	.	2%	.	-1%	1%	0%
COc1ccc(OC)c(/C=N/N=C2\SCC(=O)N2Cc2ccco2)c1	4%	0%	-19%	3%	1%	3%
CCC(N)(C(=O)O)c1ccc(C(=O)O)cc1 (stereo unspecified)	.	.	-2%	.	.	.
CCOC(=O)c1sc(NC(=O)CSc2nc3c(cc2C#N)CCCCC3)c(C#N)c1C	-1%	18%	4%	29%	-6%	-4%
O=c1[nH]c(-c2ccccc2)nn1-c1ccc(Br)cc1Br	.	-2%	.	0%	0%	4%
Cc1ccc(-c2nnc(COC(=O)c3ccco3)o2)cc1	.	-2%	.	-5%	13µM*	13%
CCc1cccc(NC(=O)Nc2csc3c2CCCC3)c1	.	.	16%	.	?	.
SMILES	Luc counter	Rab9 promoter act	SMN2 splice enh	NPC1 prom act	FLuc modulator	ELG1 genotox
Oc1cccc(/C=N/c2c(-c3ccco3)nc3ccccn23)c1	?	?	24%	?	6µM*	?
CCOCCCNC(=O)c1ccc2c(c1)ncn2-c1cccc(C)c1	.	-1%	.	3%	4%	7%
COC(=O)c1c(NC(=O)CN2C(=O)C(=O)N(C(C)C)C2=O)sc(C)c1C	.	1%	.	-1%	.	1%
N=S(=O)(O)Cc1noc2ccccc12	-2%	-2%[46.1 µM]	-30%	-1%[46.1 µM]	.	.
CCN(CC)CCNS(=O)(=O)c1ccc(C(=O)NN)cc1	-1%	-7%	0%	-5%	1%	0%
O=C1CNC(=S)N1c1nc2ccccc2s1	.	?	.	?	17µM*	?
COc1ccc2oc(-c3ccccc3)c(OC)c(=O)c2c1	3%	.	.	.	.	.
CC(=C\c1ccccc1)/C=C1/SC(=S)N(CCC(=O)Nc2ccccn2)C1=O	.	0%	.	-1%	-16%	4%
Cc1cc2c([nH]c3ccccc32)c2c1OC(C)(C)C=C2	.	3.2µM*	.	3.2µM*	11µM*	?
COc1ccc(C(=O)n2nc(C)cc2Nc2ccccc2)cc1	-2%	27%	0%	15%	11µM*	23µM*
COc1ccc(-c2noc(-c3ccc(NCC4CCCO4)c([N+](=O)[O-])c3)n2)cc1OC (stereo unspecified)	.	.	.	.	0%	.
Cc1nc2nc(NC(=O)c3ccco3)[nH]n2c(=O)c1C	.	1%	.	8%	-2%	1%
COc1ccccc1OCCSc1nc2ccccc2n1CCO	-3%	1%	.	1%	17µM*	-1%
Cc1ccc(NC(=O)Cn2sc3nc(C)cc(C)c3c2=O)c(Cl)c1	.	-4%	.	3%	11µM*	1%
Cc1cccc(C)c1NC(=O)CN1C(=O)NC(C)(C2CC2)C1=O (stereo unspecified)	.	.	.	.	.	1%
Cc1ccc2nc(-c3cccc(S(=O)(=O)N4CC(C)OC(C)C4)c3)cn2c1 (stereo unspecified)	.	-2%	.	1%	13µM*	?
CCOC(=O)N1CCc2c(sc(NCc3ccc(OCC)cc3)c2C(=O)Nc2ccc(OC)cc2OC)C1	.	.	.	.	15µM*	.
CCC(C)c1ccc(NC(=O)c2cccs2)cc1 (stereo unspecified)	-15%	0.45µM*	7.9µM*	0.4µM*	0.67µM*	0.73µM*
CCCC(=O)Nc1cc(-c2nc3cccnc3s2)ccc1C	.	.	.	.	9.5µM*	.
Cc1cc(C)cc(NC(=O)N2CCN(C)c3ncccc32)c1	.	.	-9%	.	0%	.
CCC1CN(S(=O)(=O)c2cc(-c3onc(C)c3C)ccc2C)c2cc(Cl)ccc2O1 (stereo unspecified)	.	.	.	.	-2%	.
